LASV entry inh – Lassa virus entry inhibition. Lassa virus pseudotype entry inhibition, cell reporter. Potency, µM (top dose mostly 37.9 µM), inactives show at the top dose activity change, negative = inhibition, most hits filed as inhibitors. 300,000 compounds, 1.2% hits; calls by dose curve; tested in HEK293 cells; also: potency is read from the fitted curve at half-maximal effect; nearly all actives have a fitted effect of over 50% in size
FMDV inh – foot and mouth disease virus antiviral activity | FMDV antiviral cell-based qHTS | Potency, µM (highest dose often 57.9 µM), without a hit: at the top dose activity change, negative = inhibition, hits mostly inhibitors | AID 1159524 | 410,000 compounds, 1.2% hits; calls by dose curve; tested in HEK293T cells; also: read-out not given here; potency is read from the fitted curve at half-maximal effect; nearly all actives have a fitted effect of over 45% in size
HCMV antiviral – inhibitors of human cytomegalovirus | HFF cells, HCMV-luciferase reporter, 72 h; stronger effect = lower value | activity change, negative = inhibition, % at 57.5 µM | 410,000 compounds, 4.5% hits; in the data active = activity change below about -60%; inconclusive = no clear call, values can overlap the other calls; inactive = above about -39%
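Two compound doses tested in HFFs infected with HCMV-luciferase, MOI 1 PFU/cell, 72 h at 37C. Lysate luminescence read with OneGlo; data normalized against buffer-only and 10uM Salinomycin inhibitor controls.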
MARV entry inh – blocks Marburg virus binding to or entry into cells | Marburg virus pseudotyped entry inhibition, cell reporter | Potency, µM (series often up to 37.8 µM), for the others: at the top dose activity change, negative = inhibition, most hits filed as inhibitors | 300,000 compounds, 1.8% hits | AID 540276; calls by dose curve; tested in HEK293 cells; also: potency is read from the fitted curve at half-maximal effect
The depositor's hits bear a star; ? = inconclusive; nt = no result shown; + = active, no number; [ ] = another dose, or the depositor's remark. Rows were chosen to be rich in hits. Some 6.2% of all compounds tested hit in one or more screens of this group. % is scaled to controls: 0 for no effect and ±100 for the full control effect.

SMILES | LASV entry inh | FMDV inh | HCMV antiviral | MARV entry inh
Cc1ccc(NC(=O)CN(c2ccc(Cl)cc2)S(=O)(=O)c2cc([N+](=O)[O-])ccc2Cl)cc1 | ? | -26% | ? | ?
O=S(=O)(Nc1ccc(N2CCCCC2)cc1)c1ccc(F)cc1 | nt | -9% | -61* | nt
O=C(NCc1ccc2c(c1)OCO2)c1ccc2c(c1)N(Cc1c(F)cccc1Cl)C(=O)CS2 | ? | -19% | -78* | ?
CCCCS(=O)(=O)/C=C\C1C2C=CC(C2)C1S(=O)(=O)CCCC (stereo not given) | ? | 2% | -4 | 1%
Cc1cc(Nc2cccc(C(F)(F)F)c2)nc2ccc(NC(=O)Cc3ccc(Cl)cc3)cc12 | -27%[46.1 µM] | ? | -103* | nt
CCOC(=O)N1CCN(c2ncnc3c2cnn3-c2ccc(Cl)cc2)CC1 | nt | nt | -24 | -3%
COc1cc(CSC)nc(-c2ccccc2)n1 | -11% | -12% | -20 | -7%[46.1 µM]
O=C(NCc1ccncc1)[C@@H]1CCCN1C(=O)[C@@H]1CCCN1C(=O)c1ccccc1 | nt | -26% | -4 | nt
CCOC(=O)C1=C(C)NC(C)=C(C(=O)OCC)C1c1sccc1C | -5% | ? | -19 | ?
Cc1ccc(NC(=O)NCc2cccnc2)cc1Cl | nt | 45% | 65 | nt
COc1ccc(C2Nc3ccccc3C(=O)N2Cc2ccco2)cc1COc1ccc([N+](=O)[O-])cc1 (stereo not given) | ? | -17% | -35 | ?
CCc1c(C)nc2ncnn2c1N1CCC(C(=O)N2CCN(c3ccc(F)cc3)CC2)CC1 | 4% | ? | -88* | -14%
CC(=O)/C(N=Nc1ccc2c(c1)OCCO2)=C(\C)O | ? | 1.3µM* | -71* | ?
O=C(c1ccc(CS(=O)c2ccccc2Cl)o1)N1CCCCCC1 (stereo not given) | nt | -2% | 2 | nt
Cc1ccc(-n2ccnc(SCC(=O)NC3CCCC3)c2=O)cc1Cl | 3% | -13% | -26 | -7%
COc1ccc(CCNC(=O)C(=O)NCC2CCCN2S(=O)(=O)c2cc(C)ccc2C)cc1 (stereo not given) | 11µM* | ? | -7 | ?
Cc1nnc(N2CCCC(C(=O)NCCc3ccccc3)C2)c2nn(-c3ccccc3)c(C)c12 (stereo not given) | ? | 4% | -35 | nt
COc1ccc(CCn2c(=N)c(C(=O)NCC3CCCO3)cc3c(=O)n4cccc(C)c4nc32)cc1 (stereo not given) | nt | -10% | -108* | nt
CCCCC(=O)Nc1ccccc1N1CCOCC1 | -2%[46.1 µM] | 2% | -18 | -9%[46.1 µM]
COc1ccc(CNC(=O)c2sc(=O)n(Cc3cc(Cl)ccc3OC)c2C)cc1 | nt | 0% | ? | nt
COc1ccccc1CN1CCC(CNC(=O)c2cnn(-c3ccc(C)c(C)c3)c2C2CCN(C(=O)OC(C)(C)C)CC2)CC1 | 9%[46.1 µM] | -7% | ? | nt
Cc1ccc(NS(=O)(=O)c2ccc(Cl)s2)nc1 | ? | 48% | 8 | 0%[46.1 µM]
COCCN(Cc1ccccc1)C(=O)C1CCN(S(=O)(=O)c2ccc(OC)c(OC)c2)CC1 | -8% | -17% | -20 | 2%
CC(C)CC(=O)NC(Nc1ccc([N+](=O)[O-])cc1)C(Cl)(Cl)Cl (stereo not given) | ? | 32µM* | -27 | ?
O=C(CSc1nc2ccccc2[nH]1)Nc1nc(-c2ccc(Br)cc2)cs1 | ? | 22µM* | 23 | ?
SMILES | LASV entry inh | FMDV inh | HCMV antiviral | MARV entry inh
CN(Cc1nccs1)C(=O)c1ccc2nc(Cc3ccccc3F)oc2c1 | nt | 27% | 97 | nt
COc1ccc(COC(=O)C2=C(C)NC(=O)NC2c2ccc(F)cc2)cc1 (stereo not given) | ? | 25µM* | -75* | ?
COc1ccc(C2CC(c3ccccc3)=NN2S(=O)(=O)c2ccc(C)cc2)c(OC)c1 (stereo not given) | ? | 60% | -63* | ?
Nc1nnc(SCc2ccc(F)cc2Cl)s1 | ? | 43% | 38 | 21%
Cc1ccc(C(=O)Nc2ccc(F)cc2)cc1S(=O)(=O)N1CCCCCC1 | ? | -26% | -101* | nt
CN(Cc1ccccn1)C(=O)c1cc(COc2ccc(F)c(F)c2)on1 | nt | 3% | -93* | nt
CCCCN(CCCC)S(=O)(=O)c1ccc(NC(=O)c2ccc([N+](=O)[O-])cc2Cl)cc1 | ? | ? | -78* | ?
CCN(CC)S(=O)(=O)c1ccc(OC)c(NC(=O)CSc2cc(C)ccc2C)c1 | 0.21µM* | 4% | -6 | ?
Cc1ccc(C)c(CNC(=O)c2ccc3c(c2)nc2n3CCCCC2)c1 | 7.9µM* | 20% | -23 | nt
O=C(Nc1ccc2oc(-c3ccccc3F)nc2c1)c1ccc2c(c1)OCCO2 | 0% | 35µM* | ? | ?
Cc1ccc(-n2nc(C)c3c(C)cc(=O)[nH]c32)cc1 | ? | 33% | 105 | 19%
COc1ccc(/C=N/NC(=O)CCSc2nc3ccccc3s2)cc1OC | -6% | 0% | -7 | -15%
CCOc1ccc(NC(=O)CC2C(=O)N(CC)C(=S)N2CCN2CCOCC2)cc1 (stereo not given) | nt | -2% | 26 | 5%[46.1 µM]
CC(=O)C12CCCCC1CC1[C@@H]3CC(C)C4=CC(=O)CC[C@]4(C)C3CC[C@@]12C (stereo not given in full) | 28%[46.1 µM] | ? | -80* | 14%[46.1 µM]
CCOC(=O)Nc1ccc(N2CCOCC2)c(S(=O)(=O)Nc2ccc(Cl)cc2)c1 | ? | 35% | 28 | 10µM*
COC(=O)C(Cc1ccccc1)NC(=S)NC(=O)c1ccccc1 (stereo not given) | -26% | 22% | -17 | ?
COc1ccc(Br)cc1/C=N/NC(=O)c1cccnc1 | 1%[46.1 µM] | -14% | 37 | ?
Cc1ccc(C)c(S(=O)(=O)N2CCN(C(=O)C3CCN(c4ncnc5sc(C)c(C)c45)CC3)CC2)c1 | ? | ? | -67* | ?
COc1ccc(N2CCN(C(=O)Cc3coc4ccc(C)cc34)CC2)cc1 | -9%[46.1 µM] | -19% | -114* | 20%[46.1 µM]
CCOc1ccc(CCNC(=O)CN2CCN(Cc3ccc(Cl)cc3)C2=O)cc1OCC | 1%[46.1 µM] | -28% | -12 | 5µM*
Cc1cc(=O)oc2cc(OCC(=O)OCC(=O)N3CCc4ccccc43)ccc12 | -2% | 2% | 2 | ?
CN1CCN(C2=C(Cl)C(=O)c3ccccc3C2=O)CC1 | ? | 32µM* | -25 | ?
O=C(N/N=C/c1ccc(-c2ccccc2[N+](=O)[O-])o1)[C@H]1C[C@@H]1c1ccccc1 | 0.82µM* | 14% | ? | ?
Cc1cccc(N2CCN(C(=O)c3ccc4c(c3)N(Cc3cccc(Cl)c3)C(=O)c3ccccc3S4=O)CC2C)c1 (stereo not given) | ? | -19% | -67* | nt
COc1ccccc1-c1csc(C(NC(C)=O)c2ccccc2)n1 (stereo not given) | nt | -12% | -79* | nt
SMILES | LASV entry inh | FMDV inh | HCMV antiviral | MARV entry inh
CC(=O)Nc1ccc(C(=O)Nc2ccc3c(c2)N(C2CCCC2)C(=O)c2ccccc2S3)cc1 | 6.3µM* | ? | -83* | nt
COc1cccc(-c2cc(C(=O)Nc3cccc(O)c3)no2)c1 | 6.5µM* | -69% | 85 | 4.6µM*
CC1Sc2ccc(S(=O)(=O)NCCc3ccccc3)cc2NC1=O (stereo not given) | nt | 53% | + | nt
CCOc1ccc(NCc2nnc(SCc3ccccc3Cl)n2-c2ccccc2)cc1 | ? | -10% | -10 | ?
O=C(/C=C/c1cccnc1)/C=C/c1cccnc1 | nt | 11µM* | -97* | nt
CC(C)c1ccc(/C=C/C(=O)NC(=S)Nc2ccc(CN3CCOCC3)cc2)cc1 | ? | 20µM* | ? | ?
CCC1CCCCN1Cc1c(O)ccc2c(=O)c(-c3ccccc3)coc12 (stereo not given) | ? | -1% | -92* | ?
NC(=O)c1ccc(N=Cc2ccc([N+](=O)[O-])s2)cc1 | ? | ? | -97* | ?

Bioassay records: PubChem, National Center for Advancing Translational Sciences (NCATS)
